Data from PubChem BioAssay (NCI).
Compounds without any hit were thinned out: in the full panel of roughly 83,000, 20% have a hit.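 Results are percent growth after 48 hours of single-concentration exposure. 100 means growth as in untreated cells, lower positive values show inhibition; negative values down to -100 show cell death.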 Activity calls are given as the source filed them. The calls were made as follows: active = growth percent below 10; inactive = the rest.

What follows are compounds tested on KM12 colon (assay: NCI-60 one-dose screen, 48 h (100 = growth as untreated, 0 = no growth, -100 = all killed)). Settings: 10 µM unless noted.

| Structure (SMILES) | growth |
| --- | --- |
| O=S(=O)(NCCCNc1nccc(-c2c(-c3ccc(F)c(O)c3)nc3sccn23)n1)c1ccc(Cl)cc1 | 75.1% (inactive) |
| Nc1ccc(S(=O)(=O)c2ccc(Cl)cc2)cc1 | 93.4% (inactive) |
| O=C1OC(c2ccccc2)=N/C1=C\c1ccc([N+](=O)[O-])cc1 | 94.5% (inactive) |
| CC(Br)C(Br)c1cc2c(cc1Br)OCO2 (stereo not drawn) | 103% (inactive) |
| COc1ncc(-c2ccc3ncnc(Nc4cccc(Cl)c4)c3c2)cc1NS(=O)(=O)CCN1CCOCC1 | 26% (inactive) |
| CCCCC[C@@H]1Cc2cc(O)c(C(=O)O)c3c2[C@H](C[C@@]2(CCCO2)O3)O1 | 118% (inactive) |
| CC(C)C[C@H](NC(=O)[C@@H](Cc1ccccc1)n1ccc(Nc2ccccc2)cc1=O)B(O)O | -55.1% (active) |
| N#CC1=C(N)n2nc(-c3ccncc3)nc2NC1c1cccc2ccccc12 (stereo not drawn) | 97.6% (inactive) |
| O=c1cc(C2NCCc3c2[nH]c2ccccc32)c2c(ccc3ccccc32)o1 (stereo not drawn) | 63.5% (inactive) |
| CC(C)CCC[C@@H](C)[C@H]1CC[C@H]2[C@@H]3CC[C@H]4C/C(=N/O)CC[C@]4(C)[C@H]3CC[C@]12C | 108% (inactive) |
| COc1ccc(/C=C/C(=O)c2cccc(B(O)O)c2)cc1O | 3.44% (active) |
| O=c1oc2c([nH]c3ccc4ccccc4c32)c2ccccc12 | 106% (inactive) |
| O=C(NCCc1c[nH]c2ccccc12)C1Cc2ccccc2CN1C(=O)c1ccco1 (stereo not drawn) | 105% (inactive) |
| CC/C=C\C[C@H]1C/C=C2/C(=O)C(Cl)=C[C@@H]2C/C=C\CCCC(=O)O1 | -74.3% (active) |
| C/C(=N\NC(=O)CC#N)c1cc2cc(Cl)ccc2o1 | 98.9% (inactive) |
| O=C(Nc1ccc(F)cc1)c1cc([N+](=O)[O-])ccc1O | 51.6% (inactive) |
| CCN(CC)CCSc1c2ccc(Cl)cc2nc2ccc(OC)cc12 | 99.1% (inactive) |
| O=[N+]([O-])c1ccc(S(=O)(=O)N2CCN(c3ccnc4cc(Cl)ccc34)CC2)c([N+](=O)[O-])c1 | 103% (inactive) |
| O=[N+]([O-])c1c(S(=O)(=O)O)cc2cc(S(=O)(=O)O)ccc2c1[N+](=O)[O-] | 91.5% (inactive) |

| Structure (SMILES) | growth |
| --- | --- |
| Clc1nc(Cl)c2ncn(C/C=C/Cn3cnc4c(Cl)nc(Cl)nc43)c2n1 | 78.7% (inactive) |
| CC(C)C[C@H](NC(=O)Cn1ccc(NCc2ccccc2)cc1=O)B(O)O | 24.7% (inactive) |
| N#Cc1ccc(NC(=O)c2ccc3cccnc3c2O)cc1 | 25.7% (inactive) |
| CCCCCCc1nc2c(c(C)nn2-c2ccccc2)c2c1CCCCC2 | 108% (inactive) |
| Nc1nc(N)c2nc(CNc3ccc(C(=O)CC(CCC(=O)O)C(=O)O)cc3)cnc2n1 (stereo not drawn) | 32.2% (inactive) |
| Nc1nc(Cl)c2c(ncn2Cc2ccc(CCl)cc2)n1 | 94.3% (inactive) |
| CCOc1ccc(/C=C/C=N/NC(N)=S)cc1 | 84% (inactive) |
| COc1cc(/C=C/C(=O)c2ccccc2O)ccc1OCCCOc1cc2c(cc1OC)C(=O)N1CCC[C@H]1C=N2 | -18.3% (active) |
| CC(CCc1ccccc1)NC(=O)c1n[nH]c(=O)c2ccccc12 (stereo not drawn) | 109% (inactive) |
| COc1cc(-c2nc(-c3nc4ccccc4[nH]3)cc3c2[nH]c2ccccc23)cc(OC)c1OC | 18.7% (inactive) |
| O=C(/C=C/CN1CCOCC1)Nc1cc2c(Nc3ccc(F)c(Cl)c3F)ncnc2cc1OCCOC(F)F | 74.1% (inactive) |
| COc1cc(NS(C)(=O)=O)ccc1Nc1c2ccc([N+](=O)[O-])cc2nc2c(C)cccc12 | -29.1% (active) |
| O=S(=O)(NCCCNc1cc(-c2cn(-c3ccccc3)nc2-c2cccc(O)c2)ccn1)c1cccc2ccccc12 | 25.5% (inactive) |
| O=c1[nH]c(-c2cn(-c3ccc(Cl)cc3)nn2)nc2ccccc12 | 84.7% (inactive) |
| CCN(C(=O)c1cc2ccccc2[nH]1)[C@H]1CCC[C@@H](NCc2ccc(OC)cc2)C1 | 90.4% (inactive) |
| COc1ccc(/C=C/C(=O)c2ccc(B(O)O)cc2)cc1O | 9.39% (active) |
| Clc1ccc2c(c1)NC1(CCSc3ccccc31)n1nccc1-2 (stereo not drawn) | 102% (inactive) |
| O=C1NC(Cc2c[nH]c3ccccc23)C(=O)N1Cc1ccc(Cl)cc1 (stereo not drawn) | 99.3% (inactive) |
| CCCCCCCCCCC/C=C\C[C@H](O)C/C=C1/C(=O)C=C[C@@H]1C/C=C\CCCC(=O)OC | -48.5% (active) |
